A number with no mark means an inactive call. How the calls were made is not given here.

Sequence of Pantothenate synthetase (Mycobacterium tuberculosis (strain ATCC 25618 / H37Rv)) (P9WIL5 whole entry, looked up): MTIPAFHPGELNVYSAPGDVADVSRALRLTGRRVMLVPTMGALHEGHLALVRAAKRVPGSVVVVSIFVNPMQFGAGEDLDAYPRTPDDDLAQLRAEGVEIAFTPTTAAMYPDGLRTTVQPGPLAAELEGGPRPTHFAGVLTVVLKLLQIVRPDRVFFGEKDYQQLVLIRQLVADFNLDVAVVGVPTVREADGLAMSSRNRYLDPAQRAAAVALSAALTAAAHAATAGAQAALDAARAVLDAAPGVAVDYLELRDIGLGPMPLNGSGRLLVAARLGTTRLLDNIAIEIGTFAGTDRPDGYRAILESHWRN

This assay concerns the target Pantothenate synthetase (Mycobacterium tuberculosis (strain ATCC 25618 / H37Rv)) (UniProt P9WIL5). Briefly: Recombinant Mtb pantothenate synthetase (PanC) inhibitors, coupled enzyme, confirmatory (AID 375).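 Further: 0% = full reaction with vehicle and 100% = no enzyme background.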 The conditions noted are these: coupled enzyme assay; at 10 µM, active compounds read high.
In the case of `COc1ccccc1N1CCN(C(=O)N2CCOCC2)CC1`, the inhibition was 0%.

As for `Cn1c(SCc2c(F)cccc2Cl)nnc1-c1cccs1`, the inhibition was 0%.

On to `CC1CC(C)CN(c2ncnc3c2cnn3-c2ccc(Cl)cc2)C1` (stereo not given), for which the inhibition was 1%. The value for `CCOC(=O)CN1C(=O)C(=O)c2cccc(C)c21` was 0%; that for `Cc1csc(NC(=O)Nc2cccc(Cl)c2)n1` was 0%; that for `CCCCc1ccc(NC(=O)N[C@H](C(=O)O)C(C)C)cc1` was 1%. The value for `CN1CCN(S(=O)(=O)c2ccc(Sc3nnc(-c4cccs4)n3-c3ccccc3)nc2)CC1` was 3%; that for `CCN(CC(=O)Nc1ccc(S(N)(=O)=O)cc1)S(=O)(=O)c1cc(C)ccc1OC` was 6%; that for `C=CCSc1nc(N)c(C(=O)Nc2ccccc2C)cc1C(N)=O` was 0%. For the compound `Cc1c(Cl)cccc1N1C(=O)c2ccccc2C1=O`, the inhibition was 0%.

For the compound `O=C(Cn1nc(Cc2ccncc2)c2ccccc2c1=O)N1CCc2ccccc2C1`, the inhibition is 0%. The value for `COC(=O)C1=C(N)Oc2cc(C)n(Cc3ccncc3)c(=O)c2C1c1cccnc1` (stereo not given) was 0%.

On to `CCCCN(C)C(=O)c1ccc(CS(=O)(=O)c2ccccc2C)o1`, for which the inhibition is 2%. Take `Cc1ccccc1Nc1nc(N)nc(CSCc2c(C)noc2C)n1`: the inhibition is 0%. Then `CCOC(=O)C1CCN(C(=O)CSc2cc(=O)n(CC)c3ccccc23)CC1`, with 4%; and `Cc1ccc(N2CCN(C(=O)c3ccccc3)CC2)c(C)c1`, with 1%. Then `CC(=O)c1ccc(OC(=O)c2cccs2)cc1`, with 0%. On to `O=C(CSc1nc2ccccc2o1)N1CCN(C(=O)c2ccco2)CC1`, for which the inhibition is 0%. Turning to `N#C/C(C(=O)N1CCOCC1)=C1/SC=C(c2ccccc2)N1c1ccccc1`, the inhibition is 7%.

For `COCCSc1ccccc1C(=O)Nc1cc(C)on1`, the inhibition is 5%. With `Nc1cccc2c1C(=O)N(c1ccccc1)C2=O`, the inhibition is 0%. The value for `COC(=O)c1ccccc1NC(=O)C1CCCCC1C(=O)O` (stereo not given) was 0%; that for `CC(=O)c1ccccc1Oc1nc(CN2CCOCC2)nc2scc(-c3cccs3)c12` was 3%.

Regarding `O=C(Nc1ccc(N2CCCC2)cc1)c1cccc(F)c1`, the inhibition was 4%. Then `CCOc1ccc(N(CC(=O)NCC2CCCO2)S(=O)(=O)c2ccc(OC)c(OC)c2)cc1` (stereo not given), with 0%; and `CCCOc1ccc(N2C(=O)C3ON(c4ccccc4)C(c4ccc(O)c(OC)c4)C3C2=O)cc1` (stereo not given), with 1%; and `CC1CCCN(C(=O)CN2CCN(C(=O)c3ccco3)CC2)C1` (stereo not given), with 0%. The value for `COc1ccc(N2CCN(C(=O)C(OC(C)=O)c3ccccc3)CC2)cc1` (stereo not given) was 3%; that for `NC(N)=NC(N)=NCCc1ccccc1` was 4%; that for `COC(=O)CSc1ncccc1-c1nc2ccccc2[nH]1` was 0%. Then `CCC(C)NC(=O)CCNS(=O)(=O)c1ccc(Br)cc1` (stereo not given), with 0%; and `c1coc(-c2nnc(NC3=NCCC3)o2)c1`, with 0%.

As for `COc1ccc(-c2cn3c(C)c(C(=O)Nc4cc(NC(C)=O)ccc4OC)sc3n2)cc1`, the inhibition was 4%. The value for `Cc1nnc(SCC(=O)N2CCC(C(=O)Nc3nccs3)CC2)n1Cc1ccccc1` was 0%. With `Fc1cccc(Nc2cc(-n3cccn3)ncn2)c1`, the inhibition is 3%. Take `COc1ccc(NC(=O)CSc2nc(C)cc(C(F)(F)F)n2)cc1`: the inhibition was 0%.

For the compound `CCCOC(=O)CSc1nc(N)c(C#N)c(CC)c1C#N`, the inhibition is 8%. Then `O=C(Nc1ccccc1)N(CCCN1CCOCC1)Cc1cc2cc3c(cc2[nH]c1=O)OCCO3`, with 0%; and `c1ccc(N2CCN(Cc3cn4cccnc4n3)CC2)cc1`, with 3%.

`CN(C)[C@@H]1C(=O)C(C(N)=O)=C(O)[C@@]2(O)C(=O)C3=C(O)c4c(O)ccc(Cl)c4[C@@H](O)[C@H]3C[C@@H]12`: the inhibition is 0%.

The values are drawn from PubChem BioAssay.
